Experimental data taken from ChEMBL document CHEMBL1961873, “Compounds: GSK PKIS; Assays: Nanosyn kinase panel” (2012).

How the values were obtained:
[1] = molecular target: Leukocyte tyrosine kinase receptor (Homo sapiens) (UniProt P29376); details: at 1 µM;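 further: each value is the mean inhibition of LTK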
[2] = molecular target: Tyrosine-protein kinase Lyn (Homo sapiens) (UniProt P07948); details: at 0.1 µM
[3] = molecular target: Tyrosine-protein kinase Lyn (Homo sapiens) (UniProt P07948); details: at 1 µM
[4] = molecular target: Tyrosine-protein kinase Lyn (Homo sapiens) (UniProt P07948); details: at 0.1 µM; remark: listed apart in the source
[5] = molecular target: Tyrosine-protein kinase Lyn (Homo sapiens) (UniProt P07948); details: at 1 µM; remark: listed apart in the source
[6] = molecular target: T1, Tyrosine-protein kinase Mer (Homo sapiens) (UniProt Q12866); details: at 0.1 µM
T1 sequence (whole entry): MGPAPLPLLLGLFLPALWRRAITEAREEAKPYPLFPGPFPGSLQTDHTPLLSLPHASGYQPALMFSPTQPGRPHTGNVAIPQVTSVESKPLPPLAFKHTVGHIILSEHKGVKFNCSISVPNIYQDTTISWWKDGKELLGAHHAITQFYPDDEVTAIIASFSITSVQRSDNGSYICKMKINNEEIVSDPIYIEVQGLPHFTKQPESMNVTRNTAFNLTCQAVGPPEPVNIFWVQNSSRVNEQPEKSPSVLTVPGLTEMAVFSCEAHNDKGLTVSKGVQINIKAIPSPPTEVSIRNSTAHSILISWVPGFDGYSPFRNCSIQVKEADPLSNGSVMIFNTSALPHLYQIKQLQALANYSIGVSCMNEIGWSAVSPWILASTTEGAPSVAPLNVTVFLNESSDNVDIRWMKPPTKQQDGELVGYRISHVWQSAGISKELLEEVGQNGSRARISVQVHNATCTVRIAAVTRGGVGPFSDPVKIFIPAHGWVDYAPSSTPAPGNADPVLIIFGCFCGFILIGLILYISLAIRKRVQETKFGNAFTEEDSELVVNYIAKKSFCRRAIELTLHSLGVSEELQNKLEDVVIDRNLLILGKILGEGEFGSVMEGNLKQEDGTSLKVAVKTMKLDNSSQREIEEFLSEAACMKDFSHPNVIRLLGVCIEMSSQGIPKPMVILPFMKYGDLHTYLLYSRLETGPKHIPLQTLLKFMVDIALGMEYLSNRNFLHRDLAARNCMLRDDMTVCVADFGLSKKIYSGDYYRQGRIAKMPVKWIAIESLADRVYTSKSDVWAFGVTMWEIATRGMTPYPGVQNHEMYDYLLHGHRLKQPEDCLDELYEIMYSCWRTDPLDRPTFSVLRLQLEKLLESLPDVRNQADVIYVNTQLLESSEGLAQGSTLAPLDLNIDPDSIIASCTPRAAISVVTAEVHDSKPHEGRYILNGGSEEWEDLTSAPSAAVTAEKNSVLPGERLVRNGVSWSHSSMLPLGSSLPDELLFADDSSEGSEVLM

[7] = molecular target: T1, Tyrosine-protein kinase Mer (Homo sapiens); details: at 1 µM
[8] = molecular target: Hepatocyte growth factor receptor (Homo sapiens) (UniProt P08581); details: at 0.1 µM
[9] = molecular target: Hepatocyte growth factor receptor (Homo sapiens) (UniProt P08581); details: at 1 µM
[10] = molecular target: T2, Muscle, skeletal receptor tyrosine-protein kinase (Homo sapiens) (UniProt O15146); details: at 0.1 µM;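 further: values are mean inhibition of MuSK from the GSK PKIS kinase screening panel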
T2 sequence (whole entry): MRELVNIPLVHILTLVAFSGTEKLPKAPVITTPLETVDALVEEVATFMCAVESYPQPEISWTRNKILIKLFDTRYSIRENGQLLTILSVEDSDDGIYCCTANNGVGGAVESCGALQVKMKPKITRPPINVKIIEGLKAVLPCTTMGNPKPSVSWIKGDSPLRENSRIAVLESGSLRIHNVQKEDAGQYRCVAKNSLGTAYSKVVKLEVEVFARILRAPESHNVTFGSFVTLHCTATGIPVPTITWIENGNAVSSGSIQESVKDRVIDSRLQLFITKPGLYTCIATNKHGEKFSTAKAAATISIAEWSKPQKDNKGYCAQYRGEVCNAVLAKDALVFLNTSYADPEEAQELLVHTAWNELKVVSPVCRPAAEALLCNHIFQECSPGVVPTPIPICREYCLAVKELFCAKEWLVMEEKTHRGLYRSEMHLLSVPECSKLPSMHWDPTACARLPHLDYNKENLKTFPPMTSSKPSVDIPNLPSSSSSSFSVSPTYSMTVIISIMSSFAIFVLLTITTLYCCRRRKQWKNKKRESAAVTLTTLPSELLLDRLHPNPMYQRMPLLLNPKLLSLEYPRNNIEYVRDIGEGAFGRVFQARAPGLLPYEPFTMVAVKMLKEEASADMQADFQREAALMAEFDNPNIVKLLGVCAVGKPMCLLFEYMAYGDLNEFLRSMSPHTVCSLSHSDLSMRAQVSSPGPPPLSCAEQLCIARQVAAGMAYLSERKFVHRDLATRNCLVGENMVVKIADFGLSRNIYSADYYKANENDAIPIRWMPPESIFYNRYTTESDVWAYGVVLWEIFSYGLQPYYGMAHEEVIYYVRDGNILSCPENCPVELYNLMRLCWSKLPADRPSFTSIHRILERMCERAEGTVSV

Chain of Tyrosine-protein kinase Lyn (Homo sapiens) (P07948 2-512 limits assumed): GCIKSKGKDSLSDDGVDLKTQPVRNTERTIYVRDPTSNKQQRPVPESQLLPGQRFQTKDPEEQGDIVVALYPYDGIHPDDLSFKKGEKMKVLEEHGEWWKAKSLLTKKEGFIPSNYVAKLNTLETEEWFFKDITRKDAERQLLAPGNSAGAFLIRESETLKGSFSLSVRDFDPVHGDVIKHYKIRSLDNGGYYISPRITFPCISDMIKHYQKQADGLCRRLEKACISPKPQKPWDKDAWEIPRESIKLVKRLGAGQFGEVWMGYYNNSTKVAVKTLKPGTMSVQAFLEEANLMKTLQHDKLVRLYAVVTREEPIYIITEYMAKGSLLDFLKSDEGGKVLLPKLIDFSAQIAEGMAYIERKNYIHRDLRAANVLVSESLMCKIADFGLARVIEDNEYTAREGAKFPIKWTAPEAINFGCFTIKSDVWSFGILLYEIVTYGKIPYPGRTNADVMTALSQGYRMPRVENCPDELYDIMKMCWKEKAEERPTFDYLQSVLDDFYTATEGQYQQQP
Chain of Leukocyte tyrosine kinase receptor (Homo sapiens) (P29376 whole entry): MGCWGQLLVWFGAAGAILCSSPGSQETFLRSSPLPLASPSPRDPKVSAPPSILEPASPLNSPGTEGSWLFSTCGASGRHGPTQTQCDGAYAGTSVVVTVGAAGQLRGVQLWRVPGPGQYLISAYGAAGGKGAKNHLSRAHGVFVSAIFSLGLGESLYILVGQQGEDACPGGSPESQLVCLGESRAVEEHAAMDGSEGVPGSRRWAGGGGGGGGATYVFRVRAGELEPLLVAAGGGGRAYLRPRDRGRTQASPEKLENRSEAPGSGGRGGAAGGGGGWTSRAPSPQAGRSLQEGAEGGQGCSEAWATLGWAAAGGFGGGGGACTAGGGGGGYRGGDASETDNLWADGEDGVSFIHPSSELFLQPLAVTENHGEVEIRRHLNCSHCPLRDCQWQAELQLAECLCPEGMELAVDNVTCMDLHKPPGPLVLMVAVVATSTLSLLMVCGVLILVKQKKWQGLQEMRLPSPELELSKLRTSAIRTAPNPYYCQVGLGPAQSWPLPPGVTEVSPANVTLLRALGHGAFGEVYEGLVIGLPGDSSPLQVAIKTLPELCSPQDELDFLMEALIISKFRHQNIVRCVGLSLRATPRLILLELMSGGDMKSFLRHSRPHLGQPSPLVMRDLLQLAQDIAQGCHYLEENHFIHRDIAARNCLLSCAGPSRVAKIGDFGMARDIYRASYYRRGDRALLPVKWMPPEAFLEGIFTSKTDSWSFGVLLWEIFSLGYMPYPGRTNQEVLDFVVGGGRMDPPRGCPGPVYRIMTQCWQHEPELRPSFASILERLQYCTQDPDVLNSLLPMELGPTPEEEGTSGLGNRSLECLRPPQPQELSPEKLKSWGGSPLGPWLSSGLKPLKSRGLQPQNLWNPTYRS
Chain of Hepatocyte growth factor receptor (Homo sapiens) (P08581 whole entry): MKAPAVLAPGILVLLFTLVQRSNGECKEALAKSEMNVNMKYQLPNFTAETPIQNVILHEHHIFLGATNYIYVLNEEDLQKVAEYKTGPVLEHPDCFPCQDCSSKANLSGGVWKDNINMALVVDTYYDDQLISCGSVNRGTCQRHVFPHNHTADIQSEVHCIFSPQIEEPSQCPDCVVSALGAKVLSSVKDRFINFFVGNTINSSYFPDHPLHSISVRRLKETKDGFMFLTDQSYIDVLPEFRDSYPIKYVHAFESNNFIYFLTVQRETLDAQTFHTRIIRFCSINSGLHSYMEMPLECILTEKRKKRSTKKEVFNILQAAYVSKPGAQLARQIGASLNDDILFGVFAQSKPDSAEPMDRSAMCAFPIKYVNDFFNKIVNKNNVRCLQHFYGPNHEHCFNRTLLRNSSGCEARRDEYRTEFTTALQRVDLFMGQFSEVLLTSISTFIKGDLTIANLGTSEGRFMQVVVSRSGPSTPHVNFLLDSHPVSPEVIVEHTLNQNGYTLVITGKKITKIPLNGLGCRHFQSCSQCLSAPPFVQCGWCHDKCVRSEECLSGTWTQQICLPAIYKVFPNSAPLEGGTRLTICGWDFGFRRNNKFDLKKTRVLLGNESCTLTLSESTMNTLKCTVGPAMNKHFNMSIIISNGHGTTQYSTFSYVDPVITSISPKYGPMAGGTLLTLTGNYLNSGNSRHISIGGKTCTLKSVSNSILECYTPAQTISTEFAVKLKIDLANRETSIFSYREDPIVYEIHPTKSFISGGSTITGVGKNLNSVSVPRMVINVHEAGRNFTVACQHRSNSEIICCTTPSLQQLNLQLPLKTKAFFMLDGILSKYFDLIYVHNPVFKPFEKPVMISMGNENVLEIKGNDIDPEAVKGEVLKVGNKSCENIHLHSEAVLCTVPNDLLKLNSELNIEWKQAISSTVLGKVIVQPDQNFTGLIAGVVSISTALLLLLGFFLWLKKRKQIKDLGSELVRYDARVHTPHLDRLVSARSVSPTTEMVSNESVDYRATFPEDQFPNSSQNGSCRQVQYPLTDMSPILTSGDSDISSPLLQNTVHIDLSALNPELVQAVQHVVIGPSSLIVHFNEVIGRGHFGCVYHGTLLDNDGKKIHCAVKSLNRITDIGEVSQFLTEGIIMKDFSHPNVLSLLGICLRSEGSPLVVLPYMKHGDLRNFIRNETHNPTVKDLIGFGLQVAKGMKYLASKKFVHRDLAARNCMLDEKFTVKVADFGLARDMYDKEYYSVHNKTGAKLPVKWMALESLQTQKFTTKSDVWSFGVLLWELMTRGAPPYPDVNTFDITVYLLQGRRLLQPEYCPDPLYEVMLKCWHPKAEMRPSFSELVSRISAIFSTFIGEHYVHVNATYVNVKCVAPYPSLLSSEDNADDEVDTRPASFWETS

Question: Which results are given for `COC(=O)Nc1nc2cc(Oc3cccc(NC(=O)Nc4cc(C(F)(F)F)ccc4F)c3)ccc2[nH]1`?
Answer: inhibition [1]: 24.9%; inhibition [2]: 7.9%; inhibition [3]: 45.9%; inhibition [4]: 5.64%; inhibition [5]: 41.6%; inhibition [6]: -1.21%; inhibition [7]: -0.14%; inhibition [8]: 1%; inhibition [9]: 0.32%; inhibition [10]: 4.58%

Question: With `NCc1ccc(-c2nc(-c3ccc(Cl)c(O)c3)c(-c3ccncc3)[nH]2)cc1` as the compound, how does the inhibition [1] read?
Answer: The inhibition was 1.88%.

Question: What about the inhibition [2] of the same compound?
Answer: Its inhibition is 6.73%.

Question: And the inhibition [3]?
Answer: Its inhibition is 42.8%.

Question: What about the inhibition [4] of the same compound?
Answer: Its inhibition is 4.81%.

Question: What about the inhibition [5] of the same compound?
Answer: Its inhibition is 37.1%.

Question: And the inhibition [6]?
Answer: Its inhibition is -0.12%.

Question: What about the inhibition [7] of the same compound?
Answer: Its inhibition is 6.1%.

Question: And the inhibition [8]?
Answer: Its inhibition is 5.53%.

Question: What about the inhibition [9] of the same compound?
Answer: The inhibition was 14.5%.

Question: What about the inhibition [10] of the same compound?
Answer: Its inhibition is 0.08%.

Question: `CCN1CCC(CC(=O)Nc2n[nH]c3nc(-c4cccs4)c(Br)cc23)CC1` was tested. Which inhibition [1] did it give?
Answer: Its inhibition is 0.89%.

Question: And the inhibition [2]?
Answer: The inhibition was 0.07%.

Question: What about the inhibition [3] of the same compound?
Answer: The inhibition was 1.67%.

Question: What about the inhibition [4] of the same compound?
Answer: The inhibition was -0.46%.

Question: And the inhibition [5]?
Answer: Its inhibition is 1.82%.

Question: And the inhibition [6]?
Answer: The inhibition was -0.67%.

Question: What about the inhibition [7] of the same compound?
Answer: The inhibition was 3.05%.

Question: And the inhibition [8]?
Answer: Its inhibition is -0.73%.

Question: And the inhibition [9]?
Answer: The inhibition was -0.38%.

Question: And the inhibition [10]?
Answer: Its inhibition is 0.33%.

Question: Which results are given for `CCn1c(-c2nonc2N)nc2c(C#CC(C)(C)O)nc(OC[C@@H](N)c3ccccc3)cc21`?
Answer: inhibition [1]: 9.21%; inhibition [2]: -0.29%; inhibition [3]: 1.01%; inhibition [4]: -1.22%; inhibition [5]: 0.53%; inhibition [6]: -0.92%; inhibition [7]: 0.47%; inhibition [8]: -2.86%; inhibition [9]: -4.52%; inhibition [10]: -0.69%

Question: With `O=C1NC(=O)C(c2ccccc2Cl)=C1Nc1cccc(O)c1` as the compound, how does the inhibition [1] read?
Answer: Its inhibition is 1.2%.

Question: And the inhibition [2]?
Answer: Its inhibition is 5.68%.

Question: And the inhibition [3]?
Answer: Its inhibition is 3.94%.

Question: What about the inhibition [4] of the same compound?
Answer: The inhibition was 1.34%.

Question: What about the inhibition [5] of the same compound?
Answer: The inhibition was 2.65%.

Question: What about the inhibition [6] of the same compound?
Answer: Its inhibition is 1.63%.

Question: What about the inhibition [7] of the same compound?
Answer: The inhibition was 4.66%.

Question: What about the inhibition [8] of the same compound?
Answer: Its inhibition is 1.79%.

Question: What about the inhibition [9] of the same compound?
Answer: The inhibition was -0.4%.

Question: And the inhibition [10]?
Answer: The inhibition was 3.23%.

Question: What does the source list for `COc1cccc(-n2ncc3c(N/N=C/c4cccc(F)c4)ncnc32)c1`?
Answer: inhibition [1]: 1.7%; inhibition [2]: 13.9%; inhibition [3]: 55.9%; inhibition [4]: 10.2%; inhibition [5]: 50.7%; inhibition [6]: 0.34%; inhibition [7]: 7.16%; inhibition [8]: 7.49%; inhibition [9]: 17.2%; inhibition [10]: 3.52%

Question: How did the inhibition [1] turn out when `Nc1ncnc2occ(-c3ccc(NC(=O)Nc4cc(C(F)(F)F)cc(C(F)(F)F)c4)cc3)c12` was run?
Answer: Its inhibition is 23.7%.

Question: What about the inhibition [2] of the same compound?
Answer: Its inhibition is 4.96%.

Question: What about the inhibition [3] of the same compound?
Answer: Its inhibition is 37%.

Question: What about the inhibition [4] of the same compound?
Answer: The inhibition was 3.86%.

Question: And the inhibition [5]?
Answer: Its inhibition is 34%.

Question: And the inhibition [6]?
Answer: Its inhibition is 0.69%.

Question: What about the inhibition [7] of the same compound?
Answer: Its inhibition is 14.4%.

Question: And the inhibition [8]?
Answer: The inhibition was -0.72%.

Question: What about the inhibition [9] of the same compound?
Answer: Its inhibition is 10.3%.

Question: And the inhibition [10]?
Answer: The inhibition was 77.6%.

Question: With `CS(=O)(=O)Nc1ccc(N/C=C2\C(=O)Nc3ccccc32)cc1` as the compound, how does the inhibition [1] read?
Answer: The inhibition was 3.76%.

Question: What about the inhibition [2] of the same compound?
Answer: Its inhibition is 0.65%.

Question: And the inhibition [3]?
Answer: The inhibition was 12.1%.

Question: And the inhibition [4]?
Answer: The inhibition was -0.91%.

Question: And the inhibition [5]?
Answer: The inhibition was 11.3%.

Question: What about the inhibition [6] of the same compound?
Answer: Its inhibition is -0.15%.

Question: And the inhibition [7]?
Answer: The inhibition was 3.63%.

Question: And the inhibition [8]?
Answer: Its inhibition is -4.32%.

Question: What about the inhibition [9] of the same compound?
Answer: Its inhibition is -0.23%.

Question: What about the inhibition [10] of the same compound?
Answer: Its inhibition is 2.12%.

Question: How did the inhibition [1] turn out when `Cc1cccc(-c2n[nH]cc2-c2ccc3ncccc3n2)n1` was run?
Answer: Its inhibition is 0.08%.

Question: What about the inhibition [2] of the same compound?
Answer: Its inhibition is 0.89%.

Question: And the inhibition [3]?
Answer: Its inhibition is 7.91%.

Question: And the inhibition [4]?
Answer: The inhibition was 0.34%.

Question: And the inhibition [5]?
Answer: Its inhibition is 7.01%.

Question: What about the inhibition [6] of the same compound?
Answer: The inhibition was -0.08%.

Question: What about the inhibition [7] of the same compound?
Answer: The inhibition was 0.84%.

Question: And the inhibition [8]?
Answer: Its inhibition is 2.89%.

Question: And the inhibition [9]?
Answer: The inhibition was -1.62%.

Question: What about the inhibition [10] of the same compound?
Answer: The inhibition was 0.64%.
